Test results reported in PubChem BioAssay (Tox21).
Records with an inconclusive call do not appear. Where a call stands in place of a potency, no number is given. Active and inactive are the calls of the source. Calls follow the shape of the dose curve; as a rule, active = well fitted curve in the direction sought with a large enough effect in the repeat runs; inconclusive = weak or mixed curves; inactive = no such curve, though single readings can be large; an effect the other way counts as inactive or inconclusive.

Experiments:
[1] = A CellTox Green Cytotoxicity Assay to monitor cytotoxicity in HepG2 cells - 32 hour (AID 1224883); also: nearly all actives have a fitted effect of over 50% in size
Summary of the method: (§1)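 HepG2 cells were seeded together with the CellTox Green dye at 600 cells/well, left 5 h at 37 C/5% CO2, then given compounds in DMSO. Fluorescence from dye bound to dead-cell DNA was read repeatedly over 40 h of treatment at 37 C.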

[2] = A CellTox Green Cytotoxicity Assay to monitor cytotoxicity in HEK293 cells - 8 hour (AID 1224884); also: nearly all actives have a fitted effect of over 35% in size
Summary of the method: (§2)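 HEK293 cells premixed with CellTox Green dye were seeded at 600 cells/well and left 5 h at 37 C/5% CO2 before pin transfer of 23 nL compound in DMSO. Fluorescence from dye bound to dead-cell DNA was read during 40 h treatment.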

[3] = qHTS RealTime-Glo MT Cell Viability Assay in HepG2 cells - 16 hour (AID 1224885); also: nearly all actives have a fitted effect of over 50% in size
Summary of the method: (§3)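 Cells + NanoLuc/prosubstrate dispensed (600 cells/well) → 5 h at 37 C/5% CO2 → compounds in DMSO transferred → 40 h incubation at 37 C, luminescence read at 0, 8, 16, 24, 32, 40 h.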

[4] = qHTS RealTime-Glo MT Cell Viability Assay in HEK293 cells - 24 hour (AID 1224886); also: top concentration of the series differs between compounds; nearly all actives have a fitted effect of over 50% in size
Summary of the method: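 Tox21 10K qHTS, HEK293, 600 cells/well, RealTime-Glo reagent co-dispensed with cells; 5 h preincubation, compound by pintool, 37 C, luminescence at 0–40 h.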

[5] = qHTS RealTime-Glo MT Cell Viability Assay in HEK293 cells - 8 hour (AID 1224887); also: top concentration of the series differs between compounds; nearly all actives have a fitted effect of over 50% in size
Summary of the method: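 HEK293 cells mixed with RealTime-Glo reagents (NanoLuc plus cell-permeant prosubstrate) at 600 cells/well, preincubated 5 h at 37 C/5% CO2, then given 23 nL compound in DMSO. Nonlytic luminescence from viable cells was read at 0, 8, 16, 24, 32 and 40 h.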

[6] = A CellTox Green Cytotoxicity Assay to monitor cytotoxicity in HEK293 cells - 16 hour (AID 1224888); also: nearly all actives have a fitted effect of over 35% in size
Summary of the method: as §2

[7] = qHTS RealTime-Glo MT Cell Viability Assay in HepG2 cells - 0 hour (AID 1224889); also: nearly all actives have a fitted effect of over 50% in size; also: potency is read from the fitted curve at half-maximal effect
Summary of the method: as §3

[8] = A CellTox Green Cytotoxicity Assay to monitor cytotoxicity in HepG2 cells - 8 hour (AID 1224890); also: nearly all actives have a fitted effect of over 45% in size
Summary of the method: as §1

[9] = qHTS assay to identify small molecule antagonists of the estrogen receptor alpha (ER-alpha) signaling pathway using the BG1 cell line in the presence of 0.1 nM 17-beta-estradiol - cell viability counter screen (AID 1259241); also: nearly all actives have a fitted effect of over 40% in size; also: potency is read from the fitted curve at half-maximal effect
Summary of the method: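 Viability in VM7Luc4E2 cells after 22 hr compound exposure under 0.1 nM 17beta-estradiol stimulation, by CellTiter-Fluor.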

| Compound | Potency [1] | Potency [2] | Potency [3] | Potency [4] | Potency [5] | Potency [6] | Potency [7] | Potency [8] | Potency [9] |
| --- | --- | --- | --- | --- | --- | --- | --- | --- | --- |
| CCCCCCCCCCCCCCCC(=O)OCC | inactive | inactive | inactive | inactive | inactive | inactive | inactive | inactive | inactive |
| Cc1ccc(Cl)cc1N | inactive | inactive | inactive | inactive | inactive | inactive | inactive | inactive | inactive |
| Nc1ccc(NC(=O)c2ccc(N)cc2)cc1 | inactive | inactive | inactive | inactive | inactive | inactive | inactive | inactive | inactive |
| CC(C)(C)S | inactive | inactive | inactive | inactive | inactive | inactive | inactive | inactive | inactive |
| CCO[Si](C)(CCCOCC1CO1)OCC (centres undefined) | inactive | inactive | inactive | inactive | inactive | inactive | inactive | inactive | inactive |
| CC1CCCC(=O)C1=O (centres undefined) | – | inactive | inactive | inactive | inactive | inactive | inactive | inactive | inactive |
| COC1CCC=CO1 (centres undefined) | – | inactive | inactive | inactive | inactive | inactive | inactive | inactive | inactive |
| CS(=O)(=O)c1ccc([C@@H](C[C@H]2CCC(=O)C2)C(=O)Nc2cnccn2)cc1Cl | inactive | inactive | inactive | inactive | inactive | inactive | inactive | inactive | – |
| C=C(C)c1ccccc1 | inactive | inactive | inactive | inactive | inactive | inactive | inactive | inactive | inactive |
| Cc1c(C2(c3cc(Br)c(O)c(Br)c3C)OS(=O)(=O)c3ccccc32)cc(Br)c(O)c1Br | inactive | inactive | inactive | inactive | – | inactive | 13.4 µM (active) | inactive | 13.3 µM (active) |
| CSCC[C@H](NC(=O)[C@H](Cc1c[nH]c2ccccc12)NC(=O)CCNC(=O)OC(C)(C)C)C(=O)N[C@@H](CC(=O)O)C(=O)N[C@@H](Cc1ccccc1)C(N)=O | inactive | inactive | inactive | inactive | inactive | inactive | inactive | inactive | – |
